According to PubChem BioAssay (NCATS):
Results filed as inconclusive are left out. Activity calls are given as the source filed them. Unless noted, calls come from the whole dose curve; as a rule, active = well fitted curve in the direction sought with a large enough effect; inconclusive = small, poorly fitted or top-dose-only effect, or another doubt; inactive = no such curve, though single readings can be large; an effect the other way counts as inactive or inconclusive.

Tests used:
[1] = molecular target: Lysosomal acid glucosylceramidase (Homo sapiens) (UniProt P04062); test: Glucocerebrosidase-p2 (AID 348; in the data active = potency below about 10 µM; note: potency is the fitted concentration of half-maximal effect); conditions: purified GBA, blue fluorogenic substrate, 40 min
Method in brief: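 Normal human glucocerebrosidase (0.2 nM) with blue fluorogenic substrate (80 uM final) in citrate/phosphate pH 5.9 with 10mM sodium taurocholate, 0.01% tween-20; 40 min RT, NaOH/glycine stop; fluorescence Ex 365/Em 440; AC50 from a titration from 0.6 nM upwards.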

[2] = AP1 Signaling Pathway (AID 357; active = well fitted curve in either direction with a large enough effect, not every such curve was filed as active;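 note: ME-180 reporter cells stimulated with EGF at its EC50 level; % is set by controls: 0 for no effect and ±100 for the full control effect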); conditions: ME-180 AP-1-bla reporter, EGF-induced, beta-lactamase ratio, 5 h; at 7.69 µM (top of the series) unless noted
Method in brief: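 AP-1-bla ME-180 cells, Opti-MEM + 0.5% dialyzed FBS, plated overnight 37 °C. Cpd titration + EC50 EGF, 5 h 37 °C. CCF4 2.5 h RT; ex 405, em 460/530 ratio → %activity, AC50.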

[3] = Stat Signaling Pathway (AID 446; active = well fitted curve in either direction with a large enough effect, not every such curve was filed as active;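 note: ME-180 cervical cancer cells given 40 pM IL-6 alongside compound; SIE-controlled beta-lactamase reporter measured as 460/530 nm FRET emission ratio; % is set by controls: 0 for no effect and ±100 for the full control effect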); conditions: ME-180 SIE beta-lactamase reporter, IL-6 stimulated, 5 h; at 7.69 µM (top of the series) unless noted
Method in brief: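 Compound effects on IL-6-induced STAT reporter activity were measured in ME-180 cells. After overnight culture, cells were co-treated with 40 pM IL-6 for 5 hrs before beta-lactamase substrate loading at room temperature.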

[4] = molecular target: Glucocorticoid receptor (Homo sapiens) (UniProt P04150); test: GR-GFP Redistribution (AID 450;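 active = compounds whose dose series gives a full or clear partial fitted curve of increased nuclear translocation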; note: potency is the fitted concentration of half-maximal effect); conditions: U2OS GR-GFP nuclear translocation, laser cytometry, 2 h
[5] = molecular target: Glucocorticoid receptor (Homo sapiens) (UniProt P04150); test: GR-EFC Redistribution (AID 451; calls by dose curve; note: potency is the fitted concentration of half-maximal effect); conditions: CHO-K1 GR-EFC translocation, beta-gal luminescence, 2 h
Method in brief: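 CHO-K1 cells stably expressing nuclear-localized β-gal enzyme acceptor and GR fused C-terminally to the enzyme donor fragment; ligand-driven nuclear translocation restores β-gal by complementation. Compounds titrated up to 46 uM final, 2 h at 37 °C; luminescence read.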

[6] = molecular target: Mitogen-activated protein kinase 10 (Mus musculus) (UniProt Q61831); test: JNK3 AlphaScreen Assay (AID 530; active = well fitted curve in either direction with a large enough effect, not every such curve was filed as active;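 note: kinase came from lysate of stimulated human HepG2 cells; signal reports phosphorylation of biotinylated GST-cJun 1-79 at Ser73 with 10 µM ATP; % is set by controls: 0 for no effect and ±100 for the full control effect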); conditions: JNK3 lysate, c-Jun phosphorylation; series mostly up to 57.1 µM
Method in brief: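 Phosphorylation of biotinylated GST-cJun(1-79) at Ser73 is measured by AlphaScreen proximity luminescence. Enzyme is JNK3 in HepG2 lysates activated with interleukin-1beta and tumor necrosis factor alpha; ATP is 10 uM final.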

[7] = molecular target: 3',5'-cyclic-AMP phosphodiesterase 4B (Homo sapiens) (UniProt Q07343); test: qHTS Assay for Inhibitors of PDE-IV (AID 607; active = well fitted activation curve with a large enough effect in the main read-out, with a control signal flat, not every such curve was filed as active; note: % of control where 0% means no effect); conditions: HEK293 ACTOne CNG channel cells, membrane potential fluorescence; series mostly up to 22.9 µM
Method in brief: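 ACTOne HEK293 cells carry a modified cAMP-gated CNG channel and express endogenous PDE4; plated 1000 cells/well, compounds up to 22.9 uM final. Membrane-potential dye fluorescence (ex 535/em 590) was read; parental cells received 10 uM forskolin + 100 uM RO 20-1724.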

[8] = molecular target: Dual specificity protein kinase CLK4 (Homo sapiens) (UniProt Q9HAZ1); test: qHTS Assay for Inhibitors of CDC-like Kinase 4 (Kinase-Glo Assay) (AID 1770); conditions: recombinant Clk4, Kinase-Glo ATP depletion luminescence; series mostly up to 66.7 µM; note: nearly all actives have a fitted effect of over 65% in size; note: potency is the fitted concentration of half-maximal effect
Method in brief: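 25 nM Clk4 with 100 uM RS repeat peptide and 1 uM ATP (final) in Tris pH7.5, 10 mM MgCl2, 4.5 h at room temperature. Remaining ATP measured by Kinase-Glo luciferase luminescence.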

[9] = molecular target: Dual specificity protein kinase CLK4 (Homo sapiens) (UniProt Q9HAZ1); test: qHTS Assay for Inhibitors of CDC-like Kinase 4 (ADP-Glo Assay) (AID 1771); conditions: recombinant CLK4, ADP-Glo luminescence; series mostly up to 80 µM; note: nearly all actives have a fitted effect of over 70% in size; note: potency is the fitted concentration of half-maximal effect
Method in brief: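 ADP production was read by ADP-Glo luminescence after residual ATP depletion, following 1 h room-temperature reaction of 25 nM Clk4, 1 uM ATP and 100 uM RS peptide with MgCl2, EGTA, DTT and Triton X-100.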

[10] = molecular target: Dual specificity protein kinase CLK4 (Homo sapiens) (UniProt Q9HAZ1); test: qHTS Assay for Inhibitors of CDC-like Kinase 4 (ADP-FP Assay) (AID 1795); conditions: Transcreener ADP fluorescence polarization; series mostly up to 50 µM; note: nearly all actives have a fitted effect of over 60% in size; note: potency is the fitted concentration of half-maximal effect
Method in brief: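 Recombinant Clk4 (6.25 nM) phosphorylated 100 uM RS repeat peptide with 1 uM ATP in 25 mM Tris pH 7.5, 10 mM MgCl2, 0.5 mM EGTA, 2.5 mM DTT, 0.01% Triton X-100 for 1 h. ADP was detected by Transcreener ADP2 competitive fluorescence polarization after 30 min at room temperature.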

[11] = molecular target: Ubiquitin carboxyl-terminal hydrolase 1 (Homo sapiens) (UniProt O94782); test: Inhibitors of USP1/UAF1: Pilot qHTS (AID 504865); conditions: purified USP1/UAF1, Ub-rhodamine cleavage fluorescence; series mostly up to 54.9 µM;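 note: rhodamine fluorescence freed from ubiquitin-rhodamine substrate followed over time; top concentration of the series differs between compounds; % is set by controls: 0 for no effect and ±100 for the full control effect; nearly all actives have a fitted effect of over 35% in size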
Method in brief: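 USP1/UAF1 complex at 1 nM preincubated 15 min at room temperature with compound, then Ub-Rho substrate added at 150 nM final. Fluorescence (480/540 nm) read kinetically in 50 mM HEPES pH 7.8, 0.5 mM EDTA, 1 mM TCEP, 0.1 mg/ml BSA, 0.01% Tween-20.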

[12] = Primary qHTS for small molecule stabilizers of the endoplasmic reticulum resident proteome: Secreted ER Calcium Modulated Protein (SERCaMP) assay (AID 1508630); conditions: SH-SY5Y GLuc-SERCaMP (Gaussia luciferase released on ER calcium loss) secretion, thapsigargin, luminescence; series mostly up to 38.4 µM; note: % is set by controls: 0 for no effect and ±100 for the full control effect
Method in brief: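 The SH-SY5Y reporter protocol was run at 3 concentrations up to 38.3 uM (primary) or 11 concentrations (follow-up): 16 h compound, 100 nM thapsigargin for 4 h, then extracellular luciferase luminescence.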

[13] = molecular target: Cytochrome P450 1A2 (Homo sapiens) (UniProt P05177); test: p450-cyp1a2 (AID 410; calls by dose curve; note: potency is the fitted concentration of half-maximal effect); conditions: recombinant CYP1A2, luciferin-ME demethylation, luminescence; series mostly up to 57 µM
Method in brief: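 Luminescent demethylation readout: Luciferin-ME (100uM, equal to Km) turned over by 20nM CYP1A2 for 60 min at room temperature after NADPH regeneration addition, following 10 min compound preincubation. Normalization used 57 uM furafylline as full inhibition.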

[14] = NFAT Signaling Pathway (AID 444; active = well fitted curve in either direction with a large enough effect, not every such curve was filed as active); conditions: Jurkat NFAT-bla M1, carbachol, beta-lactamase ratio, 5 h; at 7.69 µM (top of the series) unless noted
Method in brief: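 Jurkat cells carrying an NFAT-driven β-lactamase reporter and co-transfected muscarinic M1 receptor were treated with compound plus carbachol (1 uM final, an EC50 level) for 5 h at 37 °C. CCF4 loading followed for 1 h at RT; 460/530 nm ratio gave %activity.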

[15] = molecular target: Cytochrome P450 3A4 (Homo sapiens) (UniProt P08684); test: qHTS Assay for Inhibitors and Substrates of Cytochrome P450 3A4 (AID 884); conditions: recombinant CYP3A4, Luciferin-PPXE luminescence; series mostly up to 57.1 µM; note: potency is the fitted concentration of half-maximal effect; nearly all actives have a fitted effect of over 50% in size
Method in brief: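 Luminescent readout of luciferin produced by CYP3A4 (20 nM) dealkylation of Luciferin-PPXE, 25 uM (its KM). NADPH-driven reaction ran 60 min at RT after 10 min compound preincubation; data scaled to 57 uM ketoconazole as 100% inhibition.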

[16] = molecular target: Cytochrome P450 3A4 (Homo sapiens) (UniProt P08684); test: qHTS Assay for Activators of Cytochrome P450 3A4 (AID 885); conditions: recombinant CYP3A4, Luciferin-PPXE luminescence, 60 min; series mostly up to 57.1 µM; note: nearly all actives have a fitted effect of over 65% in size
Method in brief: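 CYP3A4 activity: Luciferin-PPXE O-dealkylation, 25uM substrate, 200mM KPO4, RT throughout. Read-out is luciferase luminescence; higher values reflect activation.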

[17] = molecular target: Cytochrome P450 2D6 (Homo sapiens) (UniProt P10635); test: qHTS Assay for Inhibitors and Substrates of Cytochrome P450 2D6 (AID 891); conditions: recombinant CYP2D6, luciferin-ME EGE luminescence; series mostly up to 57.1 µM; note: potency is the fitted concentration of half-maximal effect; nearly all actives have a fitted effect of over 60% in size
Method in brief: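 Luminescent read-out of luciferin formed by 5 nM human CYP2D6 demethylating 30 uM Luciferin-ME EGE (Km level) over 60 min at room temperature after NADPH regeneration addition. Data normalized to full inhibition by 1.43 uM quinidine.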

[18] = molecular target: Cytochrome P450 2C19 (Homo sapiens) (UniProt P33261); test: qHTS Assay for Inhibitors and Substrates of Cytochrome P450 2C19 (AID 899); conditions: recombinant CYP2C19, luciferin-H EGE luminescence; series mostly up to 57.1 µM; note: potency is the fitted concentration of half-maximal effect; nearly all actives have a fitted effect of over 60% in size
Method in brief: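 NADPH-dependent conversion of Luciferin-H EGE (10uM, at KM) by 5nM enzyme in 50mM KPO4, 60 min at 37C following 10 min compound preincubation. Stopped with luciferin detection buffer; luminescence read after 20 min.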

[19] = qHTS Assay for Identification of Small Molecule Agonists for Hypoxia Response Element Signaling Pathway (AID 914; active = well fitted activation curve with a large enough effect in the signal ratio, with a control signal flat, not every such curve was filed as active; the % refers to the signal ratio; note: potency is the fitted concentration of half-maximal effect); conditions: ME-180 (cervical carcinoma) HRE-bla reporter, beta-lactamase ratio, CoCl2, 17 h; activation: hits give high values
Method in brief: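 In Opti-MEM containing 0.5% dialyzed FBS and 10 mM HEPES, ME-180 HRE-bla cells received a compound titration and EC50 CoCl2. They were incubated 17 hours, then CCF4-loaded 2.5 hours at room temperature before ratio reading.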

3',5'-cyclic-AMP phosphodiesterase 4B (Homo sapiens), sequence (Q07343 whole entry, looked up): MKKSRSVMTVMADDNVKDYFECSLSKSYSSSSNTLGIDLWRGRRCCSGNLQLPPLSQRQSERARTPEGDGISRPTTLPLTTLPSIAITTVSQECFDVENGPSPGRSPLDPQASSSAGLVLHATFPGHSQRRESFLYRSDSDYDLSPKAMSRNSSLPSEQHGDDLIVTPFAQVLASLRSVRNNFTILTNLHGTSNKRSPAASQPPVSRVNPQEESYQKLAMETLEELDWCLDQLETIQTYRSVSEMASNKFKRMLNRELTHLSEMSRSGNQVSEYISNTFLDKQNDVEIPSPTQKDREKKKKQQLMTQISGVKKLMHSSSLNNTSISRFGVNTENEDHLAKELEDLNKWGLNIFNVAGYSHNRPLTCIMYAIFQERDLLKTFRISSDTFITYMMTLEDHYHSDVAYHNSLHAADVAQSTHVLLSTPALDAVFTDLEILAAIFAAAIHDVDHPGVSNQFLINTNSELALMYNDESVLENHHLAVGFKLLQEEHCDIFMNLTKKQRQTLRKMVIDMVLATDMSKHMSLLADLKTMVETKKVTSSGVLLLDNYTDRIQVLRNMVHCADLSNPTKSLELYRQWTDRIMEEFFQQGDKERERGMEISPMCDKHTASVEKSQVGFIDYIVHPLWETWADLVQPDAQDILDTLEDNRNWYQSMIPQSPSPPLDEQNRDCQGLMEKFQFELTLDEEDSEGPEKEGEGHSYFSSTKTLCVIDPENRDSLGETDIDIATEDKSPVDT
Dual specificity protein kinase CLK4 (Homo sapiens), sequence (Q9HAZ1 whole entry, looked up): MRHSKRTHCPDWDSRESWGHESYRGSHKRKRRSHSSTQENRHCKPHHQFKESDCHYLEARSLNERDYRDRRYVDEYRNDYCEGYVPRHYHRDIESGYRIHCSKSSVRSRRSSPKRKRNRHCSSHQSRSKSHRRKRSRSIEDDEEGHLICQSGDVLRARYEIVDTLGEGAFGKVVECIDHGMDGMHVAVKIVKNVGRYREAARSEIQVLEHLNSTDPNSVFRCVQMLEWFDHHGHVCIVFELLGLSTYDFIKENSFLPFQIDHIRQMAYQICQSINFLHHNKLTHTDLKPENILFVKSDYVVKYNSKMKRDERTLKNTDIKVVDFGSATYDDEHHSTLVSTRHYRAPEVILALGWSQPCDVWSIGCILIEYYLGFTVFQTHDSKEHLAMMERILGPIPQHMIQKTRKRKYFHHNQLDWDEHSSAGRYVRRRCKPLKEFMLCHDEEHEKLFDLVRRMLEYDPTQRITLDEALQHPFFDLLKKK
Ubiquitin carboxyl-terminal hydrolase 1 (Homo sapiens), sequence (O94782 whole entry, looked up): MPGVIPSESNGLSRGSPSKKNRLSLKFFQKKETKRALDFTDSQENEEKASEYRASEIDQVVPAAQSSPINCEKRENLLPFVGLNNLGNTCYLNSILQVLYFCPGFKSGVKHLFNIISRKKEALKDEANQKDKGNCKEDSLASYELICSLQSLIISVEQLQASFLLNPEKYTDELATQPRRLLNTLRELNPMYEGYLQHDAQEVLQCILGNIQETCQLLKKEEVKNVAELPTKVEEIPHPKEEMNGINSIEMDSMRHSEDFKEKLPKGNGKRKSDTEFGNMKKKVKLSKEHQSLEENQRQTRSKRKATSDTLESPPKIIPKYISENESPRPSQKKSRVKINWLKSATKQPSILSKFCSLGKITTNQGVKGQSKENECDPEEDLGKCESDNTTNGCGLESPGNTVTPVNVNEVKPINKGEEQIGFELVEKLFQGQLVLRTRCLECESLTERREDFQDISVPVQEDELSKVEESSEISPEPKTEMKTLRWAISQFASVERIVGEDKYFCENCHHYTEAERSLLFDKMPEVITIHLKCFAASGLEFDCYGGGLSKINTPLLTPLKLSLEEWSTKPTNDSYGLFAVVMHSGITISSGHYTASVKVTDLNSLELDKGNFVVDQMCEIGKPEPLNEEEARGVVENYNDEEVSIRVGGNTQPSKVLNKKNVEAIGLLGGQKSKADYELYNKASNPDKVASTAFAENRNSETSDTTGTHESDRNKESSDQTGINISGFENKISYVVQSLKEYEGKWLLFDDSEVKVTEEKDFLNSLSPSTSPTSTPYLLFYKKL
Cytochrome P450 1A2 (Homo sapiens), sequence (P05177 whole entry, looked up): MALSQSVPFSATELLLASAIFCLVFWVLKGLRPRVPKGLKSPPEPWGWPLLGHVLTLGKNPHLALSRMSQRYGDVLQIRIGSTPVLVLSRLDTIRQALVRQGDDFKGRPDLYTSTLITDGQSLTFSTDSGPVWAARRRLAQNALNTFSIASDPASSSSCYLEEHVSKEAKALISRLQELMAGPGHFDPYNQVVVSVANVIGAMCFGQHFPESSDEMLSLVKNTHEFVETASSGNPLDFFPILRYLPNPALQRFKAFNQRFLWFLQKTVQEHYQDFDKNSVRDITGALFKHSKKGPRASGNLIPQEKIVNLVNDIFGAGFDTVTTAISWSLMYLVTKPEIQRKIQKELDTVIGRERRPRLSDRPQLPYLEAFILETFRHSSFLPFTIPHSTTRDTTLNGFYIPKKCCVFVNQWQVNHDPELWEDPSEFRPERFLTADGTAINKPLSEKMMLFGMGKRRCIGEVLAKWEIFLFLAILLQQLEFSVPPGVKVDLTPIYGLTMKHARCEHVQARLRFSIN
Lysosomal acid glucosylceramidase (Homo sapiens), sequence (P04062 whole entry, looked up): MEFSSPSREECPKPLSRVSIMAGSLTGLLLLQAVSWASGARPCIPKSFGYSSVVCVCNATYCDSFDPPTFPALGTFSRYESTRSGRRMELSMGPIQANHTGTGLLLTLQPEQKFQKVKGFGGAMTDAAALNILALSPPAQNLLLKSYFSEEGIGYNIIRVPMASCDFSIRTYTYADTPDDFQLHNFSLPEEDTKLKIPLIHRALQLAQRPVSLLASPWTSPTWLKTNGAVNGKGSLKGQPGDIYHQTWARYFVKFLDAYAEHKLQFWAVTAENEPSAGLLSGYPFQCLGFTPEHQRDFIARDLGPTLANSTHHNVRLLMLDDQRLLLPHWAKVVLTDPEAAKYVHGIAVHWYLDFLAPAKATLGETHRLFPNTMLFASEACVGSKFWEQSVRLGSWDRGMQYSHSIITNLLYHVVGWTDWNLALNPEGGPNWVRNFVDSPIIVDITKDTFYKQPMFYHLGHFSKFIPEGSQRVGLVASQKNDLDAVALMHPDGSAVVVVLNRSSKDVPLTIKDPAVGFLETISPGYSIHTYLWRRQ
Cytochrome P450 3A4 (Homo sapiens), sequence (P08684 whole entry, looked up): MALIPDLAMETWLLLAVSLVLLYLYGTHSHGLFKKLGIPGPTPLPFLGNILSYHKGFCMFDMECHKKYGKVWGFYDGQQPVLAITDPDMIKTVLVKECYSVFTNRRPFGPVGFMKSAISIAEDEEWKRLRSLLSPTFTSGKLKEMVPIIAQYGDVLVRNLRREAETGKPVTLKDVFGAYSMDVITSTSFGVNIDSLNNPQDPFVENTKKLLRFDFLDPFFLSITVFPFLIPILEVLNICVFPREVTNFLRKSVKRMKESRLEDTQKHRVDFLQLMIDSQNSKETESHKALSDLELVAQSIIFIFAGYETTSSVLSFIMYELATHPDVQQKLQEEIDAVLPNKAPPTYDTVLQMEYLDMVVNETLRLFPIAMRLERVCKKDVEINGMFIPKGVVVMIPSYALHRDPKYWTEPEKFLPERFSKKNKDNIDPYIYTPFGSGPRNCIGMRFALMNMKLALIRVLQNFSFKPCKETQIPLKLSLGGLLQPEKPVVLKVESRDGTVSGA
Glucocorticoid receptor (Homo sapiens), sequence (P04150 whole entry, looked up, the tested form may be a part): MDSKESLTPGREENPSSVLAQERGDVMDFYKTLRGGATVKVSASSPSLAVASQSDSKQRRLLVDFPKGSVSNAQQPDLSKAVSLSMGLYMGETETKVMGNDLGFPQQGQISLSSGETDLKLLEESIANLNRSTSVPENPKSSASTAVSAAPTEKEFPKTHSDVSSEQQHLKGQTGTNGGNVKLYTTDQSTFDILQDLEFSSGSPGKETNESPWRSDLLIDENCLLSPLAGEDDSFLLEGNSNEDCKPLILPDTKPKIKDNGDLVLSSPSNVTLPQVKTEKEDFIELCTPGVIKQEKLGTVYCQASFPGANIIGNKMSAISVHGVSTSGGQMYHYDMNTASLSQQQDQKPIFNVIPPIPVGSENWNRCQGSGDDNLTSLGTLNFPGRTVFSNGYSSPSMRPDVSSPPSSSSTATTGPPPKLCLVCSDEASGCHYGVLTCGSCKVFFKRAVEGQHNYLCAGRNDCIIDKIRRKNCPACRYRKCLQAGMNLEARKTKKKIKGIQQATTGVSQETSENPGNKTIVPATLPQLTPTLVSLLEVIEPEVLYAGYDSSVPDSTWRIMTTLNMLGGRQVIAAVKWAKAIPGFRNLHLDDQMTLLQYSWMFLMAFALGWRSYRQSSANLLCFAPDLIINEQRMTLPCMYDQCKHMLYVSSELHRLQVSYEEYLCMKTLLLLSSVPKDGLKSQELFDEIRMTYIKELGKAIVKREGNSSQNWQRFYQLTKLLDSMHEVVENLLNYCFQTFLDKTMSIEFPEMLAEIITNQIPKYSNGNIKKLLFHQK
Cytochrome P450 2D6 (Homo sapiens), sequence (P10635 whole entry, looked up): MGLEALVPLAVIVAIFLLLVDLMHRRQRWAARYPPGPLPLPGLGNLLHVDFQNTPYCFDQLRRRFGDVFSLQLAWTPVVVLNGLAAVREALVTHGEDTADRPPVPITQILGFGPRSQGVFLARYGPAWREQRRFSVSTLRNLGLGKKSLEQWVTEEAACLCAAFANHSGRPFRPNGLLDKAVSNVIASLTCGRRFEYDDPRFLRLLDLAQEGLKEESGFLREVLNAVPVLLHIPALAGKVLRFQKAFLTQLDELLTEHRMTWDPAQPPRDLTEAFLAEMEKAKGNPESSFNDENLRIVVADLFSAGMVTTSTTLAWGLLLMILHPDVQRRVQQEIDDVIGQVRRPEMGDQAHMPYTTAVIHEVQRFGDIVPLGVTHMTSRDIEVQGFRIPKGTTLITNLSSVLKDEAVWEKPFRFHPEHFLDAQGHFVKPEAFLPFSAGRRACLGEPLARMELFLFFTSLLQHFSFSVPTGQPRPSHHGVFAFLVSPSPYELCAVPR

COc1ccc(Oc2ncc3nc(-c4ccc(F)cc4)c(=O)n(C4CC4)c3n2)cc1
inactive: Potency [1] > 11.4 µM | activity change, negative = inhibition [2] 0.828% | activity, negative = inhibition [3] 14.5% | Potency [4] > 9.22 µM | Potency [5] > 46 µM | Potency [6] | Potency [7] | Potency [8] | Potency [9] | Potency [10] | Potency [11] | outcome [12]

c1cn(-c2ccnc(-c3ccc4c(c3)OCO4)n2)cn1
inactive: Potency [1] > 11.4 µM | activity change, negative = inhibition [14] 17.8% | activity, negative = inhibition [3] 5.91% | Potency [4] > 46 µM | Potency [5] > 46 µM | Potency [6] | Potency [7] | Potency [16] | Potency [11] | outcome [12]
active: Potency [13] 0.0251 µM | Potency [15] 0.631 µM | Potency [17] 3.16 µM | Potency [8] 2.51 µM | Potency [9] 2.24 µM | Potency [10] 3.98 µM

FC(F)(F)c1ccccc1-c1nccc(NCCN2CCOCC2)n1
inactive: Potency [1] > 11.4 µM | activity change, negative = inhibition [2] 27.9% | activity, negative = inhibition [3] -13.3% | Potency [4] > 46 µM | Potency [5] > 46 µM | Potency [6] | Potency [7] | Potency [16] | Potency [8] | Potency [9] | Potency [10] | Potency [11] | outcome [12]

N#CCCn1c(=O)c(-c2cc(F)cc(F)c2)nc2cnc(Nc3ccccc3)nc21
inactive: Potency [1] > 11.4 µM | activity change, negative = inhibition [2] 9.43% | activity, negative = inhibition [3] -15.8% | Potency [4] > 9.22 µM | Potency [5] > 46 µM | Potency [6] | Potency [7] | Potency [8] | Potency [9] | Potency [10] | outcome [12]

Cn1c(=O)c(CCc2ccccc2)nc2cnc(Nc3ccccc3)nc21
inactive: Potency [1] > 11.4 µM | activity change, negative = inhibition [14] 1.9% | activity, negative = inhibition [3] -11.6% | Potency [4] > 9.22 µM | Potency [5] > 46 µM | Potency [6] | Potency [16] | Potency [8] | Potency [9] | Potency [10] | Potency [11] | outcome [12]
active: Potency [13] 1.26 µM

O=c1c(CCc2ccccc2)nc2cncnc2n1Cc1ccccc1Cl
active: Potency [13] 12.6 µM | Potency [18] 5.01 µM
inactive: Potency [1] > 11.4 µM | activity change, negative = inhibition [14] -6.53% | activity, negative = inhibition [3] -12.1% | Potency [4] > 46 µM | Potency [5] > 46 µM | Potency [6] | Potency [16] | Potency [8] | Potency [9] | Potency [10] | Potency [11] | outcome [12]

CCNc1ncc2nc(-c3ccc(F)cc3)c(=O)n(-c3ccccc3)c2n1
active: Potency [13] 0.398 µM | Potency [19] 3.16 µM
inactive: Potency [1] > 11.4 µM | Potency [4] > 9.22 µM | Potency [5] > 46 µM | Potency [6] | Potency [8] | Potency [9] | Potency [10] | Potency [11] | outcome [12]
